The source of these data is PubChem BioAssay (NCI).

Structures are written as SMILES. Compounds without any hit were thinned out: in the full panel of roughly 83,000, 20% have a hit.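 Results are percent growth after 48 hours of single-concentration exposure. 100 means growth as in untreated cells, lower positive values show inhibition; negative values down to -100 show cell death.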 Unmarked numbers belong to inactive results. The source made the active and inactive calls. Rule for the calls: active = growth percent below 10; inactive = the rest.

Test systems include DU-145 prostate; K-562 leukemia; MALME-3M melanoma; MDA-MB-231 breast; RXF 393 renal; SF-268 CNS; SF-295 CNS; SF-539 CNS; UACC-257 melanoma; M14 melanoma; HCT-15 colon; HT29 colon; SNB-75 CNS; SNB-19 CNS; U251 CNS; PC-3 prostate; SK-MEL-5 melanoma; UACC-62 melanoma; SK-MEL-28 melanoma; LOX IMVI melanoma.
Common to all, as to assay: NCI-60 one-dose screen, 48 h (100 = growth as untreated, 0 = no growth, -100 = all killed)
Holding throughout (settings): 10 µM unless noted

In the case of `COc1ncc(-c2ccc3nccc(-c4ccnnc4)c3c2)cc1NS(=O)(=O)c1ccc(F)cc1F`, the growth in the assay on DU-145 prostate was 10.8%; with K-562 leukemia, 3.76% (active); in the assay with MALME-3M melanoma it was -34.2% (active); with MDA-MB-231 breast, 5.98% (active); with RXF 393 renal, -58.5% (active); in the assay with SF-268 CNS, 6.46% (active). Besides, the growth in the assay with SF-295 CNS is -27.3% (active); with SF-539 CNS, -47.2% (active); with UACC-257 melanoma, -36.2% (active); in the assay with M14 melanoma, -7.62% (active); in the assay with HCT-15 colon it was -15% (active); with HT29 colon it was -10.4% (active). The growth in the assay with SNB-75 CNS is -29.8% (active); in the assay on SNB-19 CNS, -42.8% (active); with U251 CNS, -62.3% (active); in the assay with PC-3 prostate, -0.788% (active); in the assay on SK-MEL-5 melanoma, -95.8% (active); in the assay with UACC-62 melanoma, -67.4% (active). Besides, the growth in the assay with SK-MEL-28 melanoma is -17.4% (active).
Turning to `Cc1cc(NCC(=O)Nc2ccc(-c3nc4ccccc4s3)cc2)no1`, the growth was 95.9% in the assay on DU-145 prostate; 83% in the assay with K-562 leukemia; 89.5% with MALME-3M melanoma; 108% in the assay with MDA-MB-231 breast; 105% in the assay with RXF 393 renal; 87.4% in the assay on SF-268 CNS. Besides, the growth with SF-295 CNS was 96.4%; with SF-539 CNS it was 105%; in the assay on UACC-257 melanoma it was 99.7%; in the assay with M14 melanoma, 106%; with HCT-15 colon it was 90.7%; in the assay with HT29 colon, 105%. The growth with SNB-75 CNS is 111%; in the assay on SNB-19 CNS, 96.5%; in the assay with U251 CNS it was 88.1%; in the assay on PC-3 prostate it was 96.6%; in the assay on SK-MEL-5 melanoma, 87.7%; with UACC-62 melanoma it was 86.5%. Besides, the growth with SK-MEL-28 melanoma was 110%.
`CCN(CC)CCN1C(=O)c2cccc3c(-c4ccc5c(c4)ncn5C4CCCCC4)ccc(c23)C1=O`: the growth with DU-145 prostate is 28.4%; in the assay with K-562 leukemia, -14.2% (active); with MALME-3M melanoma, -74.5% (active); in the assay with MDA-MB-231 breast, 11.8%; with RXF 393 renal it was -11.4% (active); in the assay on SF-268 CNS, 39.9%. Further, the growth in the assay with SF-295 CNS was -41.7% (active); in the assay with SF-539 CNS, -76.2% (active); in the assay on UACC-257 melanoma, -15% (active); in the assay with M14 melanoma, -62.8% (active); with HCT-15 colon, 8.61% (active); in the assay with HT29 colon, 0.739% (active). The growth with SNB-75 CNS was 4.41% (active); in the assay on SNB-19 CNS, 32.6%; in the assay on U251 CNS, 14.7%; in the assay with PC-3 prostate it was 5.21% (active); in the assay on SK-MEL-5 melanoma, -96.6% (active); with LOX IMVI melanoma, -81.6% (active). The growth with SK-MEL-28 melanoma was -38.2% (active).
For `C=CC(=O)Nc1cc(Nc2nccc(-c3cn(C)c4ccccc34)n2)c(OC)cc1N(C)CCN(C)C`, the growth is 9.23% (active) in the assay on DU-145 prostate; -40.1% (active) in the assay on K-562 leukemia; -82.4% (active) in the assay on MALME-3M melanoma; -68.4% (active) in the assay on MDA-MB-231 breast; -84.2% (active) with RXF 393 renal; -15.6% (active) in the assay with SF-268 CNS. The growth with SF-295 CNS was -41.4% (active); in the assay on SF-539 CNS, -90.7% (active); with UACC-257 melanoma it was -79.1% (active); with M14 melanoma, -79.4% (active); in the assay with HCT-15 colon, -63.9% (active); in the assay with HT29 colon it was -61.2% (active). Besides, the growth was -6.88% (active) in the assay on SNB-75 CNS; -7.94% (active) in the assay with SNB-19 CNS; -72.7% (active) with U251 CNS; -52.6% (active) in the assay with PC-3 prostate; -96.5% (active) in the assay on SK-MEL-5 melanoma; -84.6% (active) in the assay on LOX IMVI melanoma. Further, the growth in the assay with SK-MEL-28 melanoma was -87.2% (active).
On to `CNC(=O)c1cc(Oc2cccc3nc(Nc4ccc(Oc5ccccc5)cc4)ccc23)ccn1`, for which the growth was 83.4% with DU-145 prostate; 41% in the assay with K-562 leukemia; 78.2% in the assay with MALME-3M melanoma; 71.6% in the assay with MDA-MB-231 breast; 91.3% with RXF 393 renal; 75.4% in the assay on SF-268 CNS. For the same compound, the growth was 60.2% in the assay on SF-295 CNS; 90.8% in the assay on SF-539 CNS; 77.2% with UACC-257 melanoma; 68.6% in the assay on M14 melanoma; 54.7% in the assay with HCT-15 colon; 62.5% with HT29 colon. The growth in the assay on SNB-75 CNS was 67.8%; in the assay on SNB-19 CNS it was 92%; in the assay with U251 CNS, 65.6%; in the assay with PC-3 prostate, 35.4%; in the assay with SK-MEL-5 melanoma, 36.3%; with LOX IMVI melanoma, 83%. Moreover, in the assay on SK-MEL-28 melanoma, the growth is 77.4%.
Regarding `O=C(O)c1ccc(Nc2ncc3c(n2)-c2ccc(Cl)cc2C(c2c(F)cccc2F)=NC3)cc1`, the growth in the assay on DU-145 prostate is 72.1%; in the assay on K-562 leukemia, 23.3%; with MALME-3M melanoma, 76.5%; with MDA-MB-231 breast, 51.7%; in the assay with RXF 393 renal, 43.8%; in the assay with SF-268 CNS it was 52.6%. The growth in the assay with SF-295 CNS is 39.3%; with SF-539 CNS, 59.4%; with UACC-257 melanoma, 46.4%; with M14 melanoma, 57.5%; with HCT-15 colon, 50.5%; in the assay with HT29 colon, 30.2%. Also, the growth with SNB-75 CNS is 48.8%; in the assay on SNB-19 CNS, 54.6%; with U251 CNS, 42.5%; in the assay on PC-3 prostate it was 51.3%; in the assay on SK-MEL-5 melanoma it was 60.6%; in the assay with LOX IMVI melanoma, 33%. In addition, the growth with SK-MEL-28 melanoma is 75.1%.
Turning to `Cc1c(Cn2c(C)nc3c(C(=O)O)cc(N4CCOCC4)cc32)cccc1C(F)(F)F`, the growth was 108% with DU-145 prostate; 87.4% in the assay with K-562 leukemia; 91.8% with MALME-3M melanoma; 110% with MDA-MB-231 breast; 27.3% in the assay with RXF 393 renal; 88.6% in the assay with SF-268 CNS. Also, the growth is 75.1% in the assay on SF-295 CNS; 113% in the assay with SF-539 CNS; 79% with UACC-257 melanoma; 89% in the assay with M14 melanoma; 44.5% with HCT-15 colon; 69.5% with HT29 colon. The growth with SNB-75 CNS is 61.3%; with SNB-19 CNS it was 118%; in the assay on U251 CNS, 104%; with PC-3 prostate, 68.2%; with SK-MEL-5 melanoma it was 104%; with LOX IMVI melanoma it was 101%. Besides, the growth with SK-MEL-28 melanoma is 80.9%.
Consider `COC(=O)[C@H](Cc1ccccc1)NC(=O)[C@@H](OC)[C@@H]1Cc2cc3cc(OC4CC(OC5CC(O)C(O)C(C)O5)C(O)C(C)O4)c(C)c(O)c3c(O)c2C(=O)[C@H]1OC1CC(OC2CC(OC3CC(C)(O)C(O)C(C)O3)C(O)C(C)O2)C(O)C(C)O1` (some centres not stated), for which the growth in the assay on DU-145 prostate is 11.8%; in the assay on K-562 leukemia, 5.63% (active); in the assay on MALME-3M melanoma, -54.8% (active); with MDA-MB-231 breast it was -8.99% (active); with RXF 393 renal, -75% (active); with SF-268 CNS, -2% (active). In addition, the growth in the assay with SF-295 CNS was -9.46% (active); in the assay on SF-539 CNS, -35.7% (active); with UACC-257 melanoma it was -16.2% (active); in the assay on M14 melanoma, -60.8% (active); in the assay with HCT-15 colon, 5.61% (active); in the assay with HT29 colon, 4.24% (active). Further, the growth in the assay on SNB-75 CNS was -86.8% (active); with SNB-19 CNS, 4.82% (active); with U251 CNS, 2.62% (active); with PC-3 prostate, -9.57% (active); in the assay with SK-MEL-5 melanoma, -78% (active); in the assay with UACC-62 melanoma, -56.6% (active). In addition, in the assay with SK-MEL-28 melanoma, the growth is -27% (active).
